Assay results: ChEMBL document CHEMBL3988442, “University of Dundee, Small-Polar-MMV Screening Library” (2021)
About 950 (1.4%) of roughly 69,000 compounds showed an effect of 50% or more. This excerpt belongs to a sample that is enriched for strong results.

What follows are molecules tested on Mycobacterium tuberculosis (assay: Cornell M. t heat shock assay; note: in the data most compounds retested in dose-response had high values).
Assay type: functional, organism-based
Set-up: dose or concentration left out as unconfirmed
With CC(Cn1cccn1)NCc1csc(-c2ccc(F)cc2)n1 (stereo unspecified) the “Percent Effect” value was 41.6%.
With COCC(=O)N1CC[C@@H]2O[C@@H](C)C[C@H]2C1 the “Percent Effect” value was -1.773%.
Fc1ccc(CN2CC[C@H]3O[C@@H](COCC4CCOCC4)CC[C@H]32)cc1.O=C(O)C(F)(F)F was tested, and the “Percent Effect” value was -16.61%.
For OCC(O)CN1CCc2onc(-c3ccc(C(F)(F)F)cc3)c2C1 (stereo unspecified), the “Percent Effect” value was 97.28%.
For Fc1ccc(OCc2nnc([C@H]3CCN(Cc4ccncc4)C3)o2)cc1, the “Percent Effect” value was 43.75%.
With COC(=O)N1CCN(Cc2ccccc2Cl)CC1 the “Percent Effect” value was -12.81%.
With Cc1ccn(-c2ccccc2NCc2cscn2)n1 the “Percent Effect” value was -34.26%.
For Cc1nc(N)cc(N2CCCC(COc3cccc(F)c3)C2)n1 (stereo unspecified), the “Percent Effect” value was 95.51%.
In the case of Cc1ccc2c(c1)CCC21CCN(C(=O)CN(C)C)CC1.O=C(O)C(F)(F)F, the “Percent Effect” value is reported as -22.19%.
With Fc1cccc(Cl)c1CNCCOc1ccccn1 the “Percent Effect” value was -12.87%.
In the case of Cc1cnn(CCCNCc2csc(COc3ccccc3)n2)c1, the “Percent Effect” value is reported as 15.28%.
In the case of CCc1ncnc2c1CCN(C(=O)c1ccccn1)CC2.O=C(O)C(F)(F)F, the “Percent Effect” value is reported as -22.3%.
In the case of COCC1c2nnn(CC3CC3)c2CCN1C(=O)c1ccnnc1 (stereo unspecified), the “Percent Effect” value is reported as -6.272%.
CCN1CCC2(CCN(c3ncccn3)CC2)C1=O.O=C(O)C(F)(F)F was tested, and the “Percent Effect” value was -1.865%.
For CC(=O)Nc1cccc(CN2CCCC2C(=O)Nc2nccs2)c1 (stereo unspecified), the “Percent Effect” value was -15.37%.
O=C(Nc1nccs1)C1CCCN1Cc1ccccn1 (stereo unspecified) was tested, and the “Percent Effect” value was 103.1%.
For COc1ccc(CN2CCCC3(CCN(c4ccsc4)C3=O)C2)cc1.O=C(O)C(F)(F)F (stereo unspecified), the “Percent Effect” value was 27.7%.
Clc1ccc(OCCNC2(c3ccc(Br)cc3)CCOCC2)cc1 was tested, and the “Percent Effect” value was 73.72%.
For Cc1ccc(CNCc2nccn2C)c(OC(C)(C)C)c1, the “Percent Effect” value was 50.94%.
For Cc1cc(C(=O)N2CCC3(CC2)CN(CCN(C)C)C(=O)O3)nc(C)n1, the “Percent Effect” value was 14.38%.
With Cn1cc(C(=O)N2CC[C@@H]3[C@@H]2CCN3Cc2cccc(F)c2)cn1.O=C(O)C(F)(F)F the “Percent Effect” value was 6.285%.
In the case of Cc1cc(C(=O)N2CCO[C@H]3[C@H](OCCN(C)C)CC[C@@H]32)c(C)[nH]1.O=C(O)C(F)(F)F, the “Percent Effect” value is reported as -25.69%.
With CNc1cncc(C2CCCN2Cc2ccccc2OCC(=O)O)n1 (stereo unspecified) the “Percent Effect” value was 2.446%.
With CC(C)(C(=O)NCC(N)=O)c1ccccc1F the “Percent Effect” value was 8.109%.
For O=C(O)C(F)(F)F.c1cnc(N2CCO[C@H]3CN(CC4CCC4)C[C@H]32)cn1, the “Percent Effect” value was 6.326%.
With CCCn1ncc(-c2ccnc(NC3CC(C)(C)NC(C)(C)C3)n2)c1C the “Percent Effect” value was -32.44%.
In the case of COCC(=O)N1CCC2(CC1)C(=O)N(Cc1cccnc1)CCN2C.O=C(O)C(F)(F)F.O=C(O)C(F)(F)F, the “Percent Effect” value is reported as -22.77%.
For Cc1noc(-c2ccc(N3CCN(Cc4ncccc4C)CC3)nc2)n1, the “Percent Effect” value was -11.68%.
In the case of CC(c1ccco1)N(C)Cc1cccc(C(=O)Nc2nccn2C)c1 (stereo unspecified), the “Percent Effect” value is reported as 105%.
With Cc1nc(CN2C[C@@H]3COC[C@]3(COCC(=O)N(C)C)C2)cs1.O=C(O)C(F)(F)F the “Percent Effect” value was -21.91%.
Cc1nnc(N2CCCC3(CN(Cc4ccc(F)cc4)CCO3)C2)o1.O=C(O)C(F)(F)F (stereo unspecified) was tested, and the “Percent Effect” value was -29.82%.
Cc1ncc(CN2CCC(c3nc4cc(Cl)ccc4o3)CC2)s1 was tested, and the “Percent Effect” value was -15.08%.
In the case of Cc1cc(N(C)Cc2noc(C)n2)n2nc(C)c(C)c2n1, the “Percent Effect” value is reported as 0.3178%.
With CCCc1nn(Cc2ccc(Br)s2)c(=O)o1 the “Percent Effect” value was 31%.
For CNC(=O)C1CN(c2ccc(F)cc2)CCN1.Cl (stereo unspecified), the “Percent Effect” value was -9.726%.
With COc1cc(C(=O)Nc2cn[nH]c2)ccc1C the “Percent Effect” value was -19.45%.
Cc1nc2ccccc2nc1CN1CCCC1Cn1cncn1 (stereo unspecified) was tested, and the “Percent Effect” value was 3.442%.
For CC(=O)Nc1ccc(OCc2noc(C(=O)N3CCCC3)n2)cc1, the “Percent Effect” value was 4.312%.
In the case of Cc1nc(COC[C@@H]2CC[C@H]3[C@H](CCN3c3ccccn3)O2)cs1.O=C(O)C(F)(F)F, the “Percent Effect” value is reported as -8.365%.
With CCn1cncc1CN(Cc1ccc(OC)cc1OC)CC1CCCO1.O=C(O)CC(O)(CC(=O)O)C(=O)O (stereo unspecified) the “Percent Effect” value was -14.56%.
CCc1cc(C(=O)N2CCCC(Cc3ccc(NC)nn3)C2)on1 (stereo unspecified) was tested, and the “Percent Effect” value was -39.14%.
c1nc(CCNc2nc(C3CC3)nc3c2CCNCC3)c[nH]1 was tested, and the “Percent Effect” value was -37.66%.
In the case of CC(C)N(C)Cc1nnc2n1CCCN(c1ncccn1)C2.O=C(O)C(F)(F)F, the “Percent Effect” value is reported as 11.35%.
In the case of COCCCN(Cc1ccccn1)Cc1ccnn1C1CCCCO1.O=C(O)CC(O)(CC(=O)O)C(=O)O (stereo unspecified), the “Percent Effect” value is reported as -20.24%.
COc1c(CNC(c2nccn2C)C(C)C)c(C)nn1C (stereo unspecified) was tested, and the “Percent Effect” value was 2.612%.
CN(Cc1cccc(F)c1)C(=O)CS(=O)(=O)Cc1c(Cl)cccc1Cl was tested, and the “Percent Effect” value was 25.49%.
For Cn1ccnc1CN1CCC2(CC1)COCCN(S(C)(=O)=O)C2.O=C(O)C(F)(F)F, the “Percent Effect” value was 17.11%.
With COc1cc(C(=O)NS(=O)(=O)c2cncc(Br)c2)cc(Cl)c1OC the “Percent Effect” value was -14.73%.
CCc1ccc(C(C)NCc2nccn2Cc2ccccc2)o1 (stereo unspecified) was tested, and the “Percent Effect” value was 91.1%.
With O=C(O)C(F)(F)F.O=C(O)C(F)(F)F.O=C1COC2(CCN(Cc3cccnc3)CC2)CN1 the “Percent Effect” value was -2.798%.
COCCC(=O)N1CCOCC2(CCN(Cc3cccs3)C2)C1.O=C(O)C(F)(F)F (stereo unspecified) was tested, and the “Percent Effect” value was -16.95%.
With CCCc1nc(CNC(C)Cn2cccn2)cs1 (stereo unspecified) the “Percent Effect” value was 69.81%.
In the case of CNC(=O)C1CCN(Cc2nc(-c3ccc(SC)cc3)oc2C)C1 (stereo unspecified), the “Percent Effect” value is reported as 12.81%.
For O=C(Cn1c(=O)oc2ccccc21)NCC(O)c1ccc2c(c1)CCO2 (stereo unspecified), the “Percent Effect” value was -3.535%.
In the case of Cc1noc(C)c1-c1nc(C2CCCNC2)ccc1CO.Cl.Cl (stereo unspecified), the “Percent Effect” value is reported as 6.462%.
In the case of CCNc1ncc2c(n1)CN(c1cccc(OC)c1)C2=O, the “Percent Effect” value is reported as 4.456%.
With CN(C)CCNC(=O)c1sc2ccccc2c1C1CCC(CN)CC1.Cl (stereo unspecified) the “Percent Effect” value was 20.1%.
For O=S(=O)(CCO)CCc1ccccc1Cl, the “Percent Effect” value was 17.45%.
In the case of Cc1nnc2n1CCN(Cc1csc(-c3cnn(C)c3)n1)C2, the “Percent Effect” value is reported as -22%.
In the case of COc1ccc(CN2C[C@@H]3OCCN(CC4CCCO4)[C@@H]3C2)cc1.O=C(O)C(F)(F)F.O=C(O)C(F)(F)F (stereo partly specified), the “Percent Effect” value is reported as 2.354%.
For Cc1nnc(CN(C)C2CCCN(Cc3noc(C4CC4)n3)C2)o1 (stereo unspecified), the “Percent Effect” value was -4.888%.
With Cn1ccnc1CNC1CCCOc2c1ccc1ccccc21 (stereo unspecified) the “Percent Effect” value was 95.81%.
In the case of c1ccc(COc2ccccc2CNC2CCc3ncnn3C2)cc1 (stereo unspecified), the “Percent Effect” value is reported as 4.249%.
Cc1nnc2n1CCN(Cc1ncc(-c3ccc(Cl)cc3)o1)C2 was tested, and the “Percent Effect” value was -15.98%.
For Cl.O=C(Nc1nc2c(s1)CNCC2)NC1CCCC1, the “Percent Effect” value was 102.9%.
O=C(O)C(F)(F)F.O=C(O)C(F)(F)F.O=C(O)C(F)(F)F.c1ccc(CN2CC[C@]3(C[C@@H](Oc4ccccn4)CO3)C2)nc1 was tested, and the “Percent Effect” value was -28.12%.
In the case of COc1cccc(C(NCc2ccc(SC)cc2)c2nccn2C)c1 (stereo unspecified), the “Percent Effect” value is reported as 112.8%.
CN1CCCN(C(=O)c2ccnn2-c2ccc3ccccn23)CC1.O=C(O)C(F)(F)F was tested, and the “Percent Effect” value was -45.73%.
Cc1cc(C(=O)N2CC[C@]3(C[C@@H](OCc4ccccn4)CO3)C2)c(C)o1.O=C(O)C(F)(F)F was tested, and the “Percent Effect” value was 38.17%.
In the case of Cc1ccc(CN2CCC(O)(Cn3nc(-c4cccs4)oc3=O)CC2)o1.O=C(O)CC(O)(CC(=O)O)C(=O)O, the “Percent Effect” value is reported as 5.66%.
In the case of CCN(CC)c1ccc(NS(=O)(=O)c2cccnc2)cn1, the “Percent Effect” value is reported as 61.96%.
CC(C)Oc1ccc(CNC(=O)C2CCS(=O)(=O)C2)cn1 (stereo unspecified) was tested, and the “Percent Effect” value was -25.56%.
Cc1nonc1OCCNc1ncnc2sc3c(c12)CCNC3 was tested, and the “Percent Effect” value was 19.66%.
In the case of COC(=O)C(NC(=O)c1ccc(N(C)C)nc1)c1ccccc1 (stereo unspecified), the “Percent Effect” value is reported as 22%.
With Clc1ccccc1C1(c2ccnc(C3CCCC3)n2)CCNCC1 the “Percent Effect” value was 57.06%.
c1cnc(N2CCCC(c3cncc(-n4ccnc4)n3)C2)nc1 (stereo unspecified) was tested, and the “Percent Effect” value was -40.48%.
With Oc1cc(C2CCCCN2Cc2cccs2)nc(-c2ccncc2)n1 (stereo unspecified) the “Percent Effect” value was -5.43%.
O=C(O)C(F)(F)F.O=C1CC[C@H]2[C@H](CCN2c2ncc(F)cn2)N1c1ccccc1 was tested, and the “Percent Effect” value was 11.33%.
In the case of CC(Cn1cccn1)NCc1csc(-c2cccs2)n1 (stereo unspecified), the “Percent Effect” value is reported as 54.31%.
Cc1nc(C)n(CC2CCCN2Cc2nc(N)c3ccccc3n2)n1 (stereo unspecified) was tested, and the “Percent Effect” value was 90.98%.
In the case of Cc1cc(NC2CCN(c3ccc(F)cc3)CC2)n2nc(C)cc2n1, the “Percent Effect” value is reported as 11.63%.
For CCn1nc(C(C)C)cc1C(=O)NCCCOC, the “Percent Effect” value was 4.35%.
In the case of Cc1ccc(C(=O)N2C[C@@H]3CC[C@H](C2)N(Cc2ccccc2)C3)cn1, the “Percent Effect” value is reported as -13.46%.
For CCC(CNC(=O)c1ccccn1)N1CCc2ccccc2C1 (stereo unspecified), the “Percent Effect” value was 64.91%.
CC(C)c1nn(C)c(N(C)C)c1CNC1CCOc2c(F)cccc21.Cl (stereo unspecified) was tested, and the “Percent Effect” value was 0.8128%.
COc1ccc(C2CCCCCN2S(C)(=O)=O)cc1 (stereo unspecified) was tested, and the “Percent Effect” value was -12.37%.
O=C(O)C(F)(F)F.O=C(O)C(F)(F)F.O=C(O)C(F)(F)F.O=C1CO[C@@H]2CN(Cc3cccnc3)C[C@H]2N1Cc1ccncc1 was tested, and the “Percent Effect” value was -18.69%.
O=C(O)C(F)(F)F.O=C(c1cscn1)N1CC[C@]2(C[C@@H](OCCN3CCCC3)CO2)C1 was tested, and the “Percent Effect” value was 0.0126%.
CCC1CN(C(=O)c2ccc(=O)[nH]c2)CCC(=O)N1Cc1ccccc1 (stereo unspecified) was tested, and the “Percent Effect” value was 106.1%.
For CCOCCCn1c(NC(=O)c2scnc2C)nc2ccccc21, the “Percent Effect” value was 84.26%.
For COc1cc(-c2ccc(F)c3c2OC(CN)C3)cc(OC)c1OC (stereo unspecified), the “Percent Effect” value was -5.435%.
